Source: PubChem BioAssay (National Center for Advancing Translational Sciences (NCATS))
Pf growth 96h = Primary qHTS for delayed death inhibitors of the malarial parasite plastid, 96 hour incubation; P. falciparum luciferase reporter growth, 96 h; Potency, µM (top dose mostly 28.7 µM), for inactives: top-dose activity change, negative = inhibition, most hits filed as inhibitors; 6.9% of 320,000 active; also: % is scaled to controls: 0 for no effect and ±100 for the full control effect
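96 h incubation, 37 C, 5% CO2, of luciferase-reporter P. falciparum-infected RBCs (2% hematocrit, 0.05% parasitemia final) with test compounds; endpoint luminescence.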
VACV mCherry inh = qHTS for Stage-Specific Inhibitors of Vaccinia Orthopoxvirus: mCherry Reporter Primary qHTS. Vaccinia virus mCherry reporter infection, fluorescence. Potency, µM (series often up to 36.5 µM), without a hit: at the highest dose activity change, negative = inhibition, usual class: inhibitors. 0.63% of 310,000 active. AID 720579, 2013; calls by dose curve; tested in A549 cells; also: % is scaled to controls: 0 for no effect and ±100 for the full control effect; nearly all actives have a fitted effect of over 35% in size
NS1 function inh = qHTS Assay for Inhibitors of Influenza NS1 Protein Function | AID 2326, 2010 | 0.4% of 270,000 active | Potency, µM (titrated, usually from 46.1 µM), inactives show top-dose activity, positive = more growth; calls by dose curve; also: actives are rising curves; nearly all actives have a fitted effect of over 50% in size
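Growth recovery, yeast-based: influenza A NS1 expressed in S. cerevisiae causes slow growth, and suppressors are detected by OD600. The parent strain without NS1 is used as positive control.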
HCV inhibitor = qHTS Assay for Inhibitors of Hepatitis C Virus (HCV). Potency, µM (titrated, usually from 41.8 µM), inactives show top-dose activity change, negative = inhibition, most hits filed as inhibitors. Huh7.5.1 HCVcc-Cre infection, luciferase reporter, 44 h. 3.4% of 340,000 active. AID 651820, 2012; also: % is scaled to controls: 0 for no effect and ±100 for the full control effect
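After 44 h co-culture of compound, cells and HCVcc-Cre (~0.5 moi), substrate is added for 15 min at room temperature and luciferase measured over 15 sec. Cells were seeded at 1,000/well and pre-cultured 4 h.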
Pf growth 48h = Primary qHTS for delayed death inhibitors of the malarial parasite plastid, 48 hour incubation. 5.9% of 310,000 active. Potency, µM (series often up to 28.7 µM), without a hit: at the highest dose activity change, negative = inhibition, hits mostly inhibitors. P. falciparum luciferase growth in erythrocytes, 48 h. AID 504832, 2011; also: % is scaled to controls: 0 for no effect and ±100 for the full control effect
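Parasite viability was followed by luminescence of a genomically integrated firefly luciferase. Cultures held 0.1% parasitemia at 2% hematocrit (final), incubated under 5% CO2 at 37 C.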
VACV Venus inh = qHTS for Stage-Specific Inhibitors of Vaccinia Orthopoxvirus: Venus Reporter Primary qHTS; Potency, µM (doses to about 36.5 µM), without a hit: at the highest dose activity change, negative = inhibition, actives largely listed as inhibitors; AID 720580, 2013; Vaccinia virus Venus reporter expression, fluorescence; 0.46% of 330,000 active; calls by dose curve; tested in A549 cells; also: % is scaled to controls: 0 for no effect and ±100 for the full control effect; nearly all actives have a fitted effect of over 30% in size
* marks the source's active call; other numbers are inactive results. Sampled rows, rich in hits. Any-hit rate of the full collection: about 11%. Unless noted, calls follow the shape of the dose curve; as a rule, active = well fitted inhibition curve with a large enough effect; inconclusive = small, poorly fitted or top-dose-only effect, or another doubt; inactive = no such curve, though single readings can be large or run the other way. Potency is read from the fitted curve at half-maximal effect.

How did Cc1ccc(S(=O)(=O)N2CCN(C(=S)NCCc3ccccc3)CC2)cc1 do in these assays?
Pf growth 96h: 7.4µM*; HCV inhibitor: -12%; Pf growth 48h: inconclusive

What do the screens show for `COCCn1c(SCC(=O)Nc2cc(C)on2)nnc1-c1c[nH]c2ccccc12`?
Pf growth 96h: inconclusive; VACV mCherry inh: -15%; NS1 function inh: -2%; HCV inhibitor: -7%; VACV Venus inh: 0%

Results for Cc1ccc(-c2nc(N)s[n+]2-c2ccccc2)cc1 ?
Pf growth 96h: -21%; VACV mCherry inh: -2%; NS1 function inh: 24%; HCV inhibitor: 7%; Pf growth 48h: 53%; VACV Venus inh: -14%

Results for O=C(Nc1ccc2c(c1)nc1n2CCN(Cc2ccccc2)C1)c1cccs1 ?
Pf growth 96h: 16%; NS1 function inh: -15%; HCV inhibitor: inconclusive; Pf growth 48h: inconclusive

How did CC[C@@]12C(=O)N(c3cccc(C)c3)C(=O)N1[C@H](c1ccc(OC)cc1)[C@@H]1C(=O)N(C(C)(C)C)C(=O)[C@@H]12 do in these assays?
Pf growth 96h: inconclusive; VACV mCherry inh: inactive; NS1 function inh: 2%; HCV inhibitor: 27%; Pf growth 48h: inconclusive; VACV Venus inh: -16%

What do the screens show for `Brc1ccc(C[n+]2ccccc2)cc1`?
Pf growth 96h: 7.4µM*; VACV mCherry inh: -16%; HCV inhibitor: 7.9µM*; Pf growth 48h: 2.9µM*; VACV Venus inh: -19%

What do the screens show for `Cc1ccc2c(c1)c1c(n2CC(O)Cn2nc(C)c(Br)c2C)CCCC1` (stereo not given)?
Pf growth 96h: inconclusive; NS1 function inh: 6%; HCV inhibitor: inconclusive

Results for COC(=O)C1=C(c2ccc(Cl)c(C(F)(F)F)c2)C[C@@H]2CC[C@H]1N2C(=O)NCc1cc(C)oc1C(F)(F)F ?
Pf growth 96h: inconclusive; VACV mCherry inh: -7%; HCV inhibitor: inconclusive; Pf growth 48h: 7.4µM*; VACV Venus inh: inconclusive

Results for COc1ccc2cc(C(=O)C3CCCN(Cc4cnc(N5CCOCC5)s4)C3)ccc2c1 (stereo not given) ?
Pf growth 96h: 2%; VACV mCherry inh: inconclusive; NS1 function inh: 0%; HCV inhibitor: inconclusive; Pf growth 48h: inconclusive; VACV Venus inh: -21%

Results for COc1ccc(CC(=O)Nc2ccccc2C(C)=O)cc1S(=O)(=O)N1CCOCC1 ?
Pf growth 96h: inconclusive; VACV mCherry inh: -17%; HCV inhibitor: 18%; Pf growth 48h: inconclusive; VACV Venus inh: -21%

How did Cc1ccc(Nc2nc3nonc3[nH]c2=O)cc1C do in these assays?
Pf growth 96h: 5.2µM*; NS1 function inh: -96%; HCV inhibitor: -7%; Pf growth 48h: 46%; VACV Venus inh: -23%

Results for Cc1ccc(-c2ccccc2)n1-c1cccc(C(=O)O)c1 ?
Pf growth 96h: 31%; NS1 function inh: 7%; HCV inhibitor: 27%; Pf growth 48h: 62%

Results for O=S(=O)(c1ccccc1)N1CCN(S(=O)(=O)c2ccc(F)cc2)CC1 ?
Pf growth 96h: 10µM*; NS1 function inh: 0%; HCV inhibitor: 10%; Pf growth 48h: 35%

How did O=c1[nH]cnc2c1[nH]c(=S)n2C1O[C@@H](CO)[C@H](O)[C@@H]1O (stereo not given in full) do in these assays?
VACV mCherry inh: 34%; VACV Venus inh: -6%

Results for CC1Cc2nc(SCC(=O)Nc3ccc4c(c3)OCO4)n(-c3ccc(F)cc3)c(=O)c2S1 (stereo not given) ?
Pf growth 96h: 3.7µM*; VACV mCherry inh: 7%; NS1 function inh: -90%; HCV inhibitor: -11%; Pf growth 48h: 1.7µM*; VACV Venus inh: -3%

What do the screens show for `COCCSc1ccccc1C(=O)Nc1ccc([N+](=O)[O-])cc1OC`?
Pf growth 96h: -2%; NS1 function inh: -7%; HCV inhibitor: inconclusive; Pf growth 48h: -11%

Results for CCS(=O)(=O)c1ncc(Cl)c(C(=O)NCc2ccccc2)n1 ?
VACV mCherry inh: -14%; VACV Venus inh: -10%

How did CCCCNC(=O)C(c1ccc(OCC(=O)OC)c(C(=O)OC)c1)N(CCc1c[nH]c2ccccc12)C(=O)CCCCCN1C(=O)NC(c2ccc(-c3ccccc3)cc2)C(C(=O)OCc2ccccc2)=C1C (stereo not given) do in these assays?
Pf growth 96h: 2.9µM*; NS1 function inh: inconclusive; Pf growth 48h: 2.3µM*

Results for O=c1[nH]c(=O)n(C2OC(CO)C(O)C2O)cc1F (stereo not given) ?
VACV mCherry inh: 1µM*; HCV inhibitor: inconclusive; VACV Venus inh: inconclusive

How did CCCCOc1ccc(/C=C/C(=O)NC2=Nc3ccccc3NC(C)=C2C(=O)OCC)cc1OC do in these assays?
Pf growth 96h: 10µM*; VACV mCherry inh: inactive; HCV inhibitor: inconclusive; Pf growth 48h: inconclusive; VACV Venus inh: -12%

Results for Cc1ccc(C(C)C)c(OCC(=O)NNC(=O)C2CSC3(C)CCC(=O)N23)c1 (stereo not given) ?
Pf growth 96h: -9%; VACV mCherry inh: -10%; HCV inhibitor: 0%; Pf growth 48h: inconclusive; VACV Venus inh: -3%

What do the screens show for `N#C/C(=C\c1c(N2CCCCC2)nc2ccccn2c1=O)S(=O)(=O)c1ccccc1`?
Pf growth 96h: 5.2µM*; VACV mCherry inh: -21%; NS1 function inh: 11%; HCV inhibitor: -5%; Pf growth 48h: -5%; VACV Venus inh: -17%

What do the screens show for `O=C(Nc1cccnc1Cl)c1cccc(S(=O)(=O)N2CCOCC2)c1`?
Pf growth 96h: 11%; VACV mCherry inh: -19%; NS1 function inh: 16%; HCV inhibitor: 3%; Pf growth 48h: 11%; VACV Venus inh: -3%

Results for CN1CCC(N(C)C(=S)Nc2ccc(F)cc2)CC1 ?
Pf growth 96h: 9%; VACV mCherry inh: -10%; HCV inhibitor: 15%; Pf growth 48h: 336%; VACV Venus inh: -7%

How did CN(c1cccc(NC(=O)CN(c2cccc(Cl)c2)S(=O)(=O)c2ccc(Cl)cc2)c1)S(C)(=O)=O do in these assays?
Pf growth 96h: 1%; VACV mCherry inh: -7%; NS1 function inh: 6%; HCV inhibitor: 22µM*; Pf growth 48h: inconclusive; VACV Venus inh: inconclusive

Results for CC(=O)N1CCN(c2ccnc3cc(Cl)ccc23)CC1 ?
Pf growth 96h: 12µM*; VACV mCherry inh: inactive; NS1 function inh: -8%; HCV inhibitor: 21%; Pf growth 48h: inconclusive; VACV Venus inh: -11%
